17 targets from the supplement of paper PMC11001985 can be followed below.

Unmarked numbers belong to inactive results.

Chain of UniProt P06756 (P06756 whole entry): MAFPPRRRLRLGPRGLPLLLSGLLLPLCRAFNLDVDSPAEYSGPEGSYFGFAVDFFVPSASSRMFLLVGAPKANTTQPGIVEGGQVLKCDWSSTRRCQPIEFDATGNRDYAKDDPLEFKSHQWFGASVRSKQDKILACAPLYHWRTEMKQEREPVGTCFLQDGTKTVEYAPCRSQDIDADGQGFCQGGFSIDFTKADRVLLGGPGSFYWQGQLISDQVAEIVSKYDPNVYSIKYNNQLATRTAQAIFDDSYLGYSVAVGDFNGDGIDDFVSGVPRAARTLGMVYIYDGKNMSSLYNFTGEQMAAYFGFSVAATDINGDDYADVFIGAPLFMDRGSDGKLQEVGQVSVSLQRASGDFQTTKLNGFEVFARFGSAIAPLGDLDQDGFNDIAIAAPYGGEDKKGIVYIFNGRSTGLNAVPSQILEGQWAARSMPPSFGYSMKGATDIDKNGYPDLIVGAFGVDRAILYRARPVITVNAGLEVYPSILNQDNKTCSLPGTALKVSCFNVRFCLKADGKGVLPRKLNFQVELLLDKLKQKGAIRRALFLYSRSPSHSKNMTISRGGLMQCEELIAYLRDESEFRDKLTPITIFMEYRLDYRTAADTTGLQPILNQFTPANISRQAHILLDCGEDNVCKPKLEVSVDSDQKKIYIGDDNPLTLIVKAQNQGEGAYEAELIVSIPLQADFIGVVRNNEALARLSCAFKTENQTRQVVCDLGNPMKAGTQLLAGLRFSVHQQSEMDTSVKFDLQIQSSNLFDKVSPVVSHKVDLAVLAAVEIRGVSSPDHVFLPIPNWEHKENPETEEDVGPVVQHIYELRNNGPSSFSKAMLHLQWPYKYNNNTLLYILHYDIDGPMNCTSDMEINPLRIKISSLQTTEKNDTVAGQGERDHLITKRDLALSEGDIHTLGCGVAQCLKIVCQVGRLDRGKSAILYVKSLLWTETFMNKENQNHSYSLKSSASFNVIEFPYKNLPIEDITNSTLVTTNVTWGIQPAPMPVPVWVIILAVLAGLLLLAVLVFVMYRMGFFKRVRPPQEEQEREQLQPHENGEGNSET
Chain of UniProt Q86SF2 (Q86SF2 whole entry): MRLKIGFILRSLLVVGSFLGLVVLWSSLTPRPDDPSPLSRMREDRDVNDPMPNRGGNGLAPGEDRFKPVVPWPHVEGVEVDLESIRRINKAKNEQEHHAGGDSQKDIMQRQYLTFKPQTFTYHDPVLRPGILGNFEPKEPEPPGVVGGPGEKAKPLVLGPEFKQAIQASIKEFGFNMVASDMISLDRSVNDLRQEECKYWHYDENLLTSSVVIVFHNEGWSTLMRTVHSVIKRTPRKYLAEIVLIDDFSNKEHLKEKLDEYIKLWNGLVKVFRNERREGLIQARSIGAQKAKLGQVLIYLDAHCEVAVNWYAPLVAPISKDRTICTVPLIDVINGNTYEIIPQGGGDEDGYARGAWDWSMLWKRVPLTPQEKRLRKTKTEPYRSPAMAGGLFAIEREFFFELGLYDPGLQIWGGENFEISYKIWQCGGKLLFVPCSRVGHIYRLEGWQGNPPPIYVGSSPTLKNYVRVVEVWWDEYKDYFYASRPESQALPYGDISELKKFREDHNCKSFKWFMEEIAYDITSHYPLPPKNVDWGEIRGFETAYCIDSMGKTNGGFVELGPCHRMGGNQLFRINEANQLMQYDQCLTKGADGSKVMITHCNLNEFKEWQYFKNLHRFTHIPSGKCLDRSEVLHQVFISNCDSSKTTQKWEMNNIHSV
Chain of UniProt Q9UIQ6 (Q9UIQ6 whole entry): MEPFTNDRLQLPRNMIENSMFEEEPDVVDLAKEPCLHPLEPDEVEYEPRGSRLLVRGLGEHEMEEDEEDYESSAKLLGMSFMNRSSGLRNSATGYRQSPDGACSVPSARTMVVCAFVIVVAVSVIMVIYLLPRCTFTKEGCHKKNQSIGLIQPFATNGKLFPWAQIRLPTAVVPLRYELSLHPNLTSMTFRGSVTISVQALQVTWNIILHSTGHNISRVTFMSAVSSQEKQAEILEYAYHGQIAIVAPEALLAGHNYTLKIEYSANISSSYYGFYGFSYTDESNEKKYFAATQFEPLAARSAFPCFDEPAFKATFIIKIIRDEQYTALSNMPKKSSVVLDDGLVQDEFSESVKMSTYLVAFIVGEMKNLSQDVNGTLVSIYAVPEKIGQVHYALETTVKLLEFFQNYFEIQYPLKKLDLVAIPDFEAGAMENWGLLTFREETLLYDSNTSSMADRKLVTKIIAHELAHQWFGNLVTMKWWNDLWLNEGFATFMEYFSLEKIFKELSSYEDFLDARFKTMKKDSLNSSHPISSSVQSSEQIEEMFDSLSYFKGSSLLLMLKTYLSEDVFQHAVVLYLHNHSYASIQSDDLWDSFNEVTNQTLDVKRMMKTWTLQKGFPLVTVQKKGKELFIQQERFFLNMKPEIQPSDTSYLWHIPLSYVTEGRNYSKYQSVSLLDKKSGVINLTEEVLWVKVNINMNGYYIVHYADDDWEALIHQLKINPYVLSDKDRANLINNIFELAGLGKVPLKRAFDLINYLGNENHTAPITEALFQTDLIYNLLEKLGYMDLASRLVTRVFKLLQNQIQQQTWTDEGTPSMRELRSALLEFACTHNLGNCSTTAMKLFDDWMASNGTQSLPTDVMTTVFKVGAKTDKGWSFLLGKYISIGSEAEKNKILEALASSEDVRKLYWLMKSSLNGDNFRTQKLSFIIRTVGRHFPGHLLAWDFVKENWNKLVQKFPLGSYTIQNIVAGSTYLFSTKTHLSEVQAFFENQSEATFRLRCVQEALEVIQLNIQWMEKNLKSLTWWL
Chain of UniProt P61769 (P61769 whole entry): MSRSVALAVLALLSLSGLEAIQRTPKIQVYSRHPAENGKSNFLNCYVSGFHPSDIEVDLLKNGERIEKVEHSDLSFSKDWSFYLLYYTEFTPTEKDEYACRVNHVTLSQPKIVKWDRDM
Chain of UniProt Q13443 (Q13443 whole entry): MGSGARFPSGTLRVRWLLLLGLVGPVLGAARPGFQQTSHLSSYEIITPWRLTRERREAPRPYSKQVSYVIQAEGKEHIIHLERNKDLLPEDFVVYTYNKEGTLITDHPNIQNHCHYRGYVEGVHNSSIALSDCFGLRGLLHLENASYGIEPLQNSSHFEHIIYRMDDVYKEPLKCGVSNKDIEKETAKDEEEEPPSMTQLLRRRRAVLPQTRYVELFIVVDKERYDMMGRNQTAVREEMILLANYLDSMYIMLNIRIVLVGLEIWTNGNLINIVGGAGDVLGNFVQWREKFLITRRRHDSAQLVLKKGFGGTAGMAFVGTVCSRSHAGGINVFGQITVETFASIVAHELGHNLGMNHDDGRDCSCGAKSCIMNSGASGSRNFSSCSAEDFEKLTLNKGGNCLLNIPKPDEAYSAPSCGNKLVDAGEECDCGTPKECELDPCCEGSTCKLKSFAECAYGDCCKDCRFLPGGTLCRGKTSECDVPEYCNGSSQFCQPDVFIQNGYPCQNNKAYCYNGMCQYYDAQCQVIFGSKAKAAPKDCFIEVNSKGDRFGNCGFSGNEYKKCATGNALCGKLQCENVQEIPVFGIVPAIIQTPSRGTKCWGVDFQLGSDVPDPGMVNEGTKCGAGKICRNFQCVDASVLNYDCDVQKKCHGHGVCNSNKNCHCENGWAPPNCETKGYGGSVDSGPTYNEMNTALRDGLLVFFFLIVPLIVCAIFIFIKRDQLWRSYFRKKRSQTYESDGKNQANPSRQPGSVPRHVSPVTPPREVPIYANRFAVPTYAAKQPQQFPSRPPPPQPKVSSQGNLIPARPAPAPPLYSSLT
Chain of UniProt Q8N441 (Q8N441 whole entry): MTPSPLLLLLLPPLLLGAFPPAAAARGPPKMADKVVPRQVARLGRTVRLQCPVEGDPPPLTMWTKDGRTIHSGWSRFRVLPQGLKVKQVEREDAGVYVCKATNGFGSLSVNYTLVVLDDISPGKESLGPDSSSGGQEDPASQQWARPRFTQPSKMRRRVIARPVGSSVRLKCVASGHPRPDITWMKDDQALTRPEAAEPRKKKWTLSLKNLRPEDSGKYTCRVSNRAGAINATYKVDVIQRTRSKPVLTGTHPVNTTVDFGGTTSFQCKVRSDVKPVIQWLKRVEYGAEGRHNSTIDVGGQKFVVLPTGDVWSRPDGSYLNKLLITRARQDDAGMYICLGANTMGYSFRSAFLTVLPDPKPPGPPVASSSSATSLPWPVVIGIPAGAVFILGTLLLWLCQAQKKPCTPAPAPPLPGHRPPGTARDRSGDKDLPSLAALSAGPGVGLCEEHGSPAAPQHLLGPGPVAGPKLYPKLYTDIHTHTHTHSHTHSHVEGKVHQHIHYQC
Chain of UniProt P48643 (P48643 whole entry): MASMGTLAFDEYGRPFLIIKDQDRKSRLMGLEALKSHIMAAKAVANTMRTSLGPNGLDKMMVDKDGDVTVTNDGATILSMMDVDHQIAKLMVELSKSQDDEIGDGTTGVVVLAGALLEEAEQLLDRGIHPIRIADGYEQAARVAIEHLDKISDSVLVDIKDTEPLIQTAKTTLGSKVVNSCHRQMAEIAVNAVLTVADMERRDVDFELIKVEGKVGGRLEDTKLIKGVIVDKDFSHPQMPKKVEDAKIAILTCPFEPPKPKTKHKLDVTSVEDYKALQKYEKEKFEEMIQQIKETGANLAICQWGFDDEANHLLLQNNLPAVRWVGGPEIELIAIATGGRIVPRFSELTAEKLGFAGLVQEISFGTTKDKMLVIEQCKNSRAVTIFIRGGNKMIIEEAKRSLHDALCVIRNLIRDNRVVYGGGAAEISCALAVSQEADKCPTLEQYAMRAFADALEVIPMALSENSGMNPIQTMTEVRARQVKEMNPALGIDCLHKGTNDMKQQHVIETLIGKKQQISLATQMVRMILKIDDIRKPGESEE

Compound in the test: C#CCNC(=O)CCSSCCC(=O)NCCc1ccc(C=O)c(C=O)c1
Description: lysine labeling ratio R10:1 (500 µM / 50 µM probe), SILAC-ABPP in living cells; higher = lower intrinsic lysine reactivity toward the probe, active = 2 or less. The conditions noted are these: HeLa; probe concentrations 500 vs 50 µM. In a few lines: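 For each lysine, R is the median over forward and reverse replicates of the filtered median MS1 peptide ratio of high probe to low probe. The probe, an alkyne-tagged, disulfide-linked lysine probe, was given at 500 µM or 50 µM to living SILAC light and heavy HeLa cells in PBS at room temperature, with label swaps. Values are capped at 20.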
For GPI (lysine site: K34) (UniProt P06744), the “lysine labeling ratio R10:1” value was 2.53. Under “ADAM9 (lysine site: K290) (UniProt Q13443)” stands 2.64; under “CCT5 (lysine site: K399) (UniProt P48643)”, 2.73. In the case of UniProt Q8N441 (lysine site: K34), the “lysine labeling ratio R10:1” value was 3.03. Take “ITGAV (lysine site: K134) (UniProt P06756)”: the “lysine labeling ratio R10:1” value was 2.96. Under “PPL (lysine site: K492) (UniProt O60437)” stands 1.71 (active); under “ITGA5 (lysine site: K965) (UniProt P08648)”, 0.705 (active); under “CKB (lysine site: K313) (UniProt P12277)”, 1.31 (active). Under UniProt P08727 (lysine site: K216) stands 7.74; under “L1CAM (lysine site: K381) (UniProt P32004)”, 14; under “LNPEP (lysine site: K923) (UniProt Q9UIQ6)”, 5.14. Next, “ITGAV (lysine site: K535) (UniProt P06756)”: 1.58 (active). Take “EEF1G (lysine site: K434) (UniProt P26641)”: the “lysine labeling ratio R10:1” value is 3.73. Next, “GALNT7 (lysine site: K624) (UniProt Q86SF2)”: 1.81 (active); “B2M (lysine site: K114) (UniProt P61769)”: 15.6; “IGF2R (lysine site: K527) (UniProt P11717)”: 2.81. With “GANAB (lysine site: K491) (UniProt Q14697)”, the “lysine labeling ratio R10:1” value was 1.12 (active).
